Test results taken from paper PMC4336329 (PLoS ONE, 2015).
Among all 310,000 compounds or so, about 14,000 (4.5%) showed an effect of 50% or more. Effects have a minus sign here. What follows is part of a selection rich in strong results, with near analogues and random picks from the rest.

These molecules were tested against human ether-à-go-go-related gene (hERG) potassium channel (human, UniProt Q12809) (assay: primary screen, population patch clamp on CHO cells stably expressing hERG; higher = less effect of the substance).
Chain of human ether-à-go-go-related gene (hERG) potassium channel (Q12809 whole entry, looked up): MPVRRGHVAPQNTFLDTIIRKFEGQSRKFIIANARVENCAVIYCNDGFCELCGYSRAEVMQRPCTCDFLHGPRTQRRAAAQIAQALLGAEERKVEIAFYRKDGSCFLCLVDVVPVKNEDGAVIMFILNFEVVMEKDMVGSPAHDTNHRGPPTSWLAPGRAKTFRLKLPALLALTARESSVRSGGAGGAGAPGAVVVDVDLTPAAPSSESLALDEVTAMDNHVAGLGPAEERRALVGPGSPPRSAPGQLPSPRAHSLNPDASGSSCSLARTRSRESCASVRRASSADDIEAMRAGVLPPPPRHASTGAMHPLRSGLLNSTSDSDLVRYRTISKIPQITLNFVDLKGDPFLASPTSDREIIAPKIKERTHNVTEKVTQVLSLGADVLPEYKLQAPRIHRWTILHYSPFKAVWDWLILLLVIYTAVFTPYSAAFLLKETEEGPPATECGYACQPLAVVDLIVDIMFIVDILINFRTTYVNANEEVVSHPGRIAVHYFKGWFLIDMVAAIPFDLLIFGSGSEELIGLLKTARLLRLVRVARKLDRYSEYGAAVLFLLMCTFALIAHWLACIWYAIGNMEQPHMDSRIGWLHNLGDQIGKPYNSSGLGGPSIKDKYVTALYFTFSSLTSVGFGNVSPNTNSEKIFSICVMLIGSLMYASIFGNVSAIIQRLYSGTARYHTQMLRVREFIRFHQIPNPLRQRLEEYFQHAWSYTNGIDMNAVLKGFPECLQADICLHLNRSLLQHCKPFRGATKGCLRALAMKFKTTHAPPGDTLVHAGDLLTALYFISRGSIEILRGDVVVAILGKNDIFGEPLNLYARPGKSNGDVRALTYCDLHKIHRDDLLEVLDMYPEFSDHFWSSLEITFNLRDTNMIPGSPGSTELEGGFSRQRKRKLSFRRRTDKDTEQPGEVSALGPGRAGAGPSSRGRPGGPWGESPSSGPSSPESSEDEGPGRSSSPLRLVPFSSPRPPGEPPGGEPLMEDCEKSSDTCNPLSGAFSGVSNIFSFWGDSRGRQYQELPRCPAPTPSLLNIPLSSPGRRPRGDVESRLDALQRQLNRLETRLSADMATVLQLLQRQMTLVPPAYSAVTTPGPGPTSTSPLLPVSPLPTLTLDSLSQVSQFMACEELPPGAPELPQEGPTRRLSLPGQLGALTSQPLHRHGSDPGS
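Also: peak tail current of the secondary pulse compared with the same well before compound.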

Point of comparison: `CCN(CC)CCSc1nc2ccccc2n1Cc1ccccc1.Cl`, “hERG current change (%, negative = inhibition) at 10uM” value -74.1%. Against it:
- O=C(CN1CCCCC1)N=Nc1c(O)[nH]c2ccccc12 — higher, 4.68%
- O=C(CN1CCN(Cc2ccccc2Cl)CC1)N=Nc1c(O)[nH]c2ccccc12 — higher, -61.3%
- COCC(=O)N=Nc1c(O)[nH]c2ccccc12 — higher, -5.52%
- O=C(Cc1cccs1)N=Nc1c(O)[nH]c2ccccc12 — higher, 7.07%
- O=C(N=Nc1c(O)[nH]c2ccccc12)c1ccc(CN2CCOCC2)cc1 — higher, 22.9%
- Cc1ccc(CN2CCN(CC(=O)N=Nc3c(O)[nH]c4ccccc34)CC2)cc1 — higher, -73.5%
- O=C(CSCc1ccccc1)N=Nc1c(O)[nH]c2ccccc12 — higher, -19.1%
- O=C(CN1CCN(Cc2ccccc2)CC1)N=Nc1c(O)[nH]c2ccccc12 — higher, -65%
- O=C(CCN1CCCCC1)N=Nc1c(O)[nH]c2ccccc12 — higher, 11.3%
- N#Cc1ccccc1NC(=S)Nc1ccc(F)cc1 — higher, 16.2%
- CCN(C(=O)c1cc2c(=O)[nH]c3ccc(C)cc3c2s1)c1ccc(OC)cc1 — higher, 9.09%
- COC(=O)c1ccc(N2CCN(C)CC2)c(NC(=O)c2sc3ccccc3c2Cl)c1 — higher, 13.1%
- COc1ccc(C=C(C#N)C#N)c(CSc2ccccn2)c1 — higher, 1.19%
- COc1ccc(C(=O)Nc2ccc(N3CCCCC3)cc2)cc1Br — higher, -8.48%
- O=C(N/N=C/c1cc(Br)cc(Br)c1O)c1ccncc1 — higher, 15.6%
- Cc1ccc(S(=O)(=O)CCC(=O)OCC(=O)N2c3ccccc3NC(=O)C2(C)C)cc1 — higher, 14%
- O=C(O)C(=O)/C(=C\c1ccccc1)c1ccc2ccccc2n1 — higher, 13.9%
- O=C(Nc1cccc(-c2csc(Nc3ccccc3)n2)c1)c1ccccc1 — higher, 2.4%
- COc1ccc(OCC(=O)N2CCN(c3nnc(-c4ccccc4)c4ccccc34)CC2)cc1 — higher, -64.4%
- Cc1ccc(OCC(=O)N2CCN(C3=NS(=O)(=O)c4ccccc43)CC2)cc1 — higher, -60.8%
- O=C(CSc1ncn[nH]1)N1CCN(c2nnc(-c3ccccc3)c3ccccc23)CC1 — higher, -0.967%
- CCN(CC)C(=O)COc1ccc(-c2nnc(N3CCCCC3)c3ccccc23)cc1 — higher, -25.4%
- COc1ccc(OCC(=O)N2CCN(c3nnc(-c4ccc(C)cc4)c4ccccc34)CC2)cc1 — higher, -44.9%
- COc1ccc(-c2nnc(N3CCCCC3)c3ccccc23)cc1 — higher, -47.3%
- Cc1ccc(OCC(=O)N2CCN(C(=O)Cc3ccccc3)CC2)cc1 — higher, -38.4%
- Cc1ccc(-c2nnc(N3CCN(C(=O)COc4ccccc4)CC3)c3ccccc23)cc1 — higher, -52.1%
- O=C(COc1ccc([N+](=O)[O-])cc1)N1CCN(c2nnc(-c3ccccc3)c3ccccc23)CC1 — higher, -66.5%
- CCCC(=O)N1CCN(C2=NS(=O)(=O)c3ccccc32)CC1 — higher, -3%
- CC(C)N1C(=O)N(c2cccc(Cl)c2)C(C)(O)CC1(C)C (stereo not shown) — higher, 17.5%
- COc1cccc(-c2nc(CS(=O)CC(=O)NCc3ccccc3)c(C)o2)c1 (stereo not shown) — higher, -6.07%
- CCCOc1cccc(NC(=O)c2c(-c3ccccc3)noc2C)c1 — higher, -8.81%
- CCC1(O)CC(C(=O)OC)=NN1C(=O)c1ccccc1 (stereo not shown) — higher, 7.94%
- COc1ccccc1-n1cnnc1SCC(=O)Nc1ncc(Cl)cc1Cl — higher, -0.265%
- COc1ccccc1OCC(=O)NCCSCc1ccc(Cl)cc1 — higher, -45%
- COc1ccc(C(=O)N/C(=C\c2ccccc2)C(=O)Nc2ccccc2C(=O)O)cc1 — higher, 11.3%
- COc1ccccc1C(=O)NNC(=O)c1ccc(C)cc1 — higher, 9.24%
- Cc1ccc(NC(=O)C2(N3CCC3=O)CCCCC2)cc1 — higher, 6.92%
- COCC(C)NC(=O)C(C)Oc1ccccc1 (stereo not shown) — higher, 12%
- CC(C)c1nnc(NC(=O)CCC(=O)NCc2ccccc2Cl)s1 — higher, 11.2%
- Cn1cnc([N+](=O)[O-])c1NCc1ccccc1 — higher, 10.3%
- COc1cc(/C=N/Nc2nc(Nc3ccccc3)nc(N3CCOCC3)n2)ccc1OC(=O)c1ccco1 — higher, 13.6%
- O=C(CN1C(=O)c2ccccc2C1=O)N1CCN(c2nnc(-c3ccccc3)c3ccccc23)CC1 — higher, 5.5%
- Cc1ccc(OCC(=O)N2CCN(c3nnc(-c4ccc(C)cc4)c4ccccc34)CC2)cc1 — higher, -49.3%
- Cc1ccc(OCC(=O)N2CCN(c3nnc(-c4ccccc4)c4ccccc34)CC2)cc1 — higher, -61.5%
- Cn1c(=O)n(CC(=O)N2CCN(c3nnc(-c4ccccc4)c4ccccc34)CC2)c2ccccc21 — higher, -56%
- Cc1ccc(-c2nnc(N3CCN(C(=O)Cn4c(=O)n(C)c5ccccc54)CC3)c3ccccc23)cc1 — higher, -28.7%
- CCC(=O)N1CCN(c2nnc(-c3ccccc3)c3ccccc23)CC1 — higher, -13.5%
- O=C(COc1ccccc1)N1CCN(c2nnc(-c3ccccc3)c3ccccc23)CC1 — higher, -65.3%
- O=C(COc1ccc(-c2nnc(N3CCCCC3)c3ccccc23)cc1)N1CCCCC1 — higher, -32.3%
- CCNC(=S)NCc1ccc(F)cc1 — higher, 5.03%
- Br.NS(=O)(=O)c1ccc(Nc2nc(-c3ccccc3)cs2)cc1 — higher, -26%
- CCCn1c(=O)c(C(=O)Nc2ccccc2C(=O)OC)c(O)c2ccccc21 — higher, 5.91%
- S=C1NCCNC(=S)NCCOCCOCCOCCN1 — higher, 15.2%
- CCOC(=O)c1nn(-c2ccccc2)c2nnc(Cc3ccc(Cl)cc3)c(=O)n12 — higher, 3.57%
- COc1cccc(OC)c1OCCCCN1CCC(Cc2ccccc2)CC1.O=C(O)C(=O)O — lower, -81.9%
- COc1cccc(OC)c1OCCCCCCN1CCN(C)CC1.Cl — higher, 8.54%
- COc1cccc(OC)c1OCCCCN1CCCC1 — higher, -2.47%
- CC(=O)CCc1ccc(OCCCCn2cncn2)cc1 — higher, -4.29%
- COc1cccc(OC)c1OCCCN1CCC(Cc2ccccc2)CC1.O=C(O)C(=O)O — lower, -80.6%
- COc1cccc(OC)c1OCCCN1CCOCC1 — higher, 4.22%
- CC(=O)CCc1ccc(OCCCCN2CCC(Cc3ccccc3)CC2)cc1.O=C(O)C(=O)O — lower, -79.5%
- COc1ccc(OCC(=O)N2CCC(Cc3ccccc3)CC2)cc1 — higher, -36%
- COc1cccc(OC)c1OCCCCN1CCCCC1.O=C(O)C(=O)O — higher, -2.55%
- COc1ccccc1OCC(=O)OCC(=O)Nc1ncc(Cl)cc1Cl — higher, 12.8%
- Cc1ccc2nc(NC(=O)/C=C/c3ccc4c(c3)OCO4)sc2c1 — higher, 14.8%
- Cc1cccc(CNC(=O)c2ccc(NC(=O)C3=CSCCO3)cc2)c1 — higher, 5.08%
- CSc1nnc(NC(=O)CCc2ccccc2)s1 — higher, -6.33%
- COc1ccc(NC(=O)CN(C)C(=O)c2ccccc2SCC(=O)N2CCCC2)cc1 — higher, 10.5%
- CCN(CC)CCSc1nnc(Nc2ccccc2)n1-c1ccccc1 — lower, -75.9%
- OCCn1nc2c3ccccc3nc-2n(-c2ccccc2)c1=S — higher, -9.49%
- CN(C)C(=O)CSc1nc2ccccc2n1Cc1ccccc1 — higher, -11.8%
- O=C(O)CCSc1nc2ccccc2n1Cc1ccccc1 — higher, 24.1%
- CSc1nc2ccccc2n1Cc1cccc([N+](=O)[O-])c1 — higher, -44.8%
- CCN(CC)CCSc1nc(O)c(-c2ccccc2)c(=O)n1-c1ccccc1.Cl — higher, 12.1%
- CCN(CC)CCSc1nc2ccccc2c(=S)n1-c1ccccc1.Cl — higher, -51.9%
- O=C(O)CSc1nnc(Nc2ccccc2)n1-c1ccccc1 — higher, 18.6%
- CCSc1nc2ccccc2n1Cc1cccc([N+](=O)[O-])c1 — higher, -69.7%
- COc1ccc(Cn2c(SC)nc3ccccc32)cc1[N+](=O)[O-] — higher, 13.9%
- CCN(CC)C(=O)CSc1nnc(-c2ccccc2)n1-c1ccccc1 — higher, 17.8%
- CCc1n[nH]c(=S)n1/N=C/c1ccc(NC(C)=O)cc1 — higher, 13%
- COc1cc(NC(=O)COC(=O)CO/N=C(\C)c2ccc3c(c2)OCO3)cc(OC)c1 — higher, 14.6%
- CC1CCc2sc(C(=O)Nc3ccc(N4CCOCC4)cc3)cc2C1 (stereo not shown) — higher, 11.6%
- COc1cccc2c1OCC(C(=O)Nc1nccs1)=C2 — higher, -0.366%
- CC(=O)C1=C(O)C(=O)N(c2ccc(Br)cn2)C1c1ccccc1F (stereo not shown) — higher, 10.6%
- CC(=O)N(C)c1ccc(NS(=O)(=O)Cc2ccccc2)cc1 — higher, -8.12%
- O=C(CCSc1ccccc1)Nc1ncccn1 — higher, 14.9%
- COC(=O)c1ccc(Cl)c(NS(=O)(=O)c2ccc3c(c2)OCCO3)c1 — higher, -25.4%
- Cc1sc2nc3c4ccccc4c(NCc4ccco4)nn3c(=O)c2c1C — higher, -56.6%
- O=c1c2ccccc2nc2c3ccccc3c(NCc3ccco3)nn12 — higher, -17.8%
- Cc1sc2nc3ccc(NCc4ccco4)nn3c(=O)c2c1C — higher, -21.7%
